# PubChem BioAssay
# Calls of active or inactive are those of the source.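 How the source made its calls, unless noted: active means mean inhibition over 43.08%, the solvent-only control mean plus 3 SD; inactive means the rest.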
# Target: Nuclear receptor coactivator 3 (Homo sapiens) (UniProt Q9Y6Q9)
# Experiment: NCOA3 GAL4-fusion reporter inhibition – cell-based, luminescence, quadruplicate, confirmation (AID 588792);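 further: 0% = DMSO treated cells and 100% = gossypol at 36 µM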
# Settings: HEK293 GAL4-SRC3 luciferase reporter, at 3.6 µM, hits give high values
# Nuclear receptor coactivator 3 (Homo sapiens), sequence (Q9Y6Q9 whole entry, looked up, the tested form may be a part): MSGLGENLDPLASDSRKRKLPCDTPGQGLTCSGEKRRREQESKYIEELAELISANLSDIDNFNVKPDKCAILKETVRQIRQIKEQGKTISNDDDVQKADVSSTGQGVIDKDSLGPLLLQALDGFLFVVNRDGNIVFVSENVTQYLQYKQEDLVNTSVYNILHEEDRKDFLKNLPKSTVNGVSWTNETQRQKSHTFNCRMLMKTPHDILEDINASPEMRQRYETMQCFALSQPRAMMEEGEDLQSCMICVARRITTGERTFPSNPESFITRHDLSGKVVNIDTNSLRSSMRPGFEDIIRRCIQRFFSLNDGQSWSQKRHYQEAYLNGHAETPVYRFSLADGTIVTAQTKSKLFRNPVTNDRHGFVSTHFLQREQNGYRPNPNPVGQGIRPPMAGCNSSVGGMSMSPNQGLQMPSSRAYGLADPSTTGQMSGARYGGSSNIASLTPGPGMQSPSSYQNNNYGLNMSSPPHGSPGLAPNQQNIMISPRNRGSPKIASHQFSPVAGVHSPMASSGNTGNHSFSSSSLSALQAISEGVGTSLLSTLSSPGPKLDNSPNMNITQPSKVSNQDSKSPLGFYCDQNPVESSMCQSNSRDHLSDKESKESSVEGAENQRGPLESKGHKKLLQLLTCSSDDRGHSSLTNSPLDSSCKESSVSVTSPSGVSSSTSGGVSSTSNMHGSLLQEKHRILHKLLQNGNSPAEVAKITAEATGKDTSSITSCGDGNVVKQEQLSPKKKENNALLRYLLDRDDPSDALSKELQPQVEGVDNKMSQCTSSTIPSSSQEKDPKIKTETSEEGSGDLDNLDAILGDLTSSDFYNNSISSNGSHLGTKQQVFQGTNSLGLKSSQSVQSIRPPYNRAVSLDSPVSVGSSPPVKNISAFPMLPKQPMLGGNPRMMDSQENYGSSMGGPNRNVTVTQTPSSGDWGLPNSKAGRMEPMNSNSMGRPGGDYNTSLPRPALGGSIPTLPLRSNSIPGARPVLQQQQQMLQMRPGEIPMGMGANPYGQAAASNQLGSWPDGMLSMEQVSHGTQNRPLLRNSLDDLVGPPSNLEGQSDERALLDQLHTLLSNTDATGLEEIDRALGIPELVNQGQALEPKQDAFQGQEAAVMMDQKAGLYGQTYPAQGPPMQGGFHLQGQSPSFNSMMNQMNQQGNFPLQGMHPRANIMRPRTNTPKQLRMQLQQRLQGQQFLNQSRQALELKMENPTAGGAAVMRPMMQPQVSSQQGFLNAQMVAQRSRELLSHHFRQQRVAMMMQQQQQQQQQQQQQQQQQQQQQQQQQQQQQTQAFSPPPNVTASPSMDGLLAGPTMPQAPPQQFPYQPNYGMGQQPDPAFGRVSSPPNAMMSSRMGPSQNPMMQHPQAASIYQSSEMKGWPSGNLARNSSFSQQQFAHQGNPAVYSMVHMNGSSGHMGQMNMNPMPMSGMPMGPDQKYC
row,Structure (SMILES),inhibition
1,CCN(CC(=O)Nc1ccc(OC)cc1)C(=O)CSCC(=O)Nc1cc(C)on1,5.34% (inactive)
2,CN[C@H]1CCc2cc(OC)c(OC)c(OC)c2-c2ccc(OC)c(=O)cc21,40.5% (inactive)
3,Cn1nc(C(F)(F)F)c(-c2ccccc2)c1NC(=O)c1cccnc1,18.6% (inactive)
4,COc1ccc(CNS(=O)(=O)c2ccc3c(c2)N(C(C)=O)CC(C)S3)cc1 (stereo not given),7.83% (inactive)
5,COc1ccc(/C=C/C(=O)C23CC4CC(CC(C4)C2)C3)cc1CN1CCOCC1,22.6% (inactive)
6,CC/C(C)=N/Nc1cccc([N+](=O)[O-])c1,2.68% (inactive)
7,O=C(O)c1cc(NS(=O)(=O)c2ccc(N3CCOCC3)c([N+](=O)[O-])c2)cc(C(=O)O)c1,1.8% (inactive)
8,CC(=O)/C=C/c1ccc2ccccc2n1,-15.9% (inactive)
9,CCC(C)c1ccc(NC(=S)N2CCN(C(=O)C3CCCO3)CC2)cc1 (stereo not given),8.54% (inactive)
10,Cc1cccc(/C=N/n2c(-c3ccncc3)n[nH]c2=S)c1,11.2% (inactive)
11,C=CCSc1nc2ccccc2n1C(=O)/C=C/c1cc(OC)c(OC)c(OC)c1,-6.27% (inactive)
12,COc1ccc(CCN2C(=O)C(Oc3ccccc3C)C2c2ccc3c(c2)OCO3)cc1 (stereo not given),2.45% (inactive)
13,CC(=O)c1c(C(C)=O)c(C)n(-c2ccc3ncccc3c2)c1C,15.4% (inactive)
14,COc1ccc(C2OC(=O)CC2C(=O)NCc2ccc(F)cc2)cc1OC (stereo not given),-5.31% (inactive)
15,COc1ccc(C(Cl)=C(C=O)c2ccc(OC)c(OC)c2)cc1OC,22.3% (inactive)
16,C/C(=N\NC(=S)Nc1cc(S(=O)(=O)N2CCOCC2)ccc1Cl)c1ccccc1F,31.8% (inactive)
17,Cc1ccc(S(=O)(=O)N2CCOCC2)cc1C(=O)Nc1cc(S(=O)(=O)N2CCCCC2)ccc1O,-2.21% (inactive)
18,CCN1/C(=C/c2cc[n+](C)cc2)C=Cc2cc(C)ccc21,17% (inactive)
19,COc1cc(C(=O)NC2CCCc3c2cnn3-c2ccccc2F)cc(OC)c1OC (stereo not given),2.41% (inactive)
20,Cc1ccc(C(=O)NC2c3ccccc3-c3ccccc32)cc1,11.3% (inactive)

row,Structure (SMILES),inhibition
1,O=C(COc1ccc(Cl)cc1)Nc1ccc(C(=O)NCc2cccnc2)cc1,55.6% (active)
2,COc1ccc([N+](=O)[O-])cc1NC(=O)Nc1cccc(Cl)c1,19.4% (inactive)
3,COc1ccc(-c2cc(C(=O)N(C)Cc3ccc(OC)c(OC)c3OC)c3ccccc3n2)cc1OC,8.88% (inactive)
4,O=C(Oc1ccc(F)cc1C(=O)/C=C/c1cccs1)c1cccc([N+](=O)[O-])c1,-13.7% (inactive)
5,CC(C)(C)CNC(=O)[C@]1(C)CCC[C@@]2(C)C3CC[C@@]4(C)C[C@]3(CCC21)CC4=O (stereo not given in full),9.18% (inactive)
6,COc1ccc(C(=O)NCC(=O)OCc2c(Cl)cccc2Cl)cc1OC,-0.66% (inactive)
7,c1ccc(NNC2=NCCCCC2)cc1,1.28% (inactive)
8,Cc1ccc(NC(=O)C2CCN(c3ncnc4c3nc3n4CCCCC3)CC2)cc1Cl,-20.6% (inactive)
9,Cc1c(Cl)cccc1NC(=O)Nc1ccccc1C(N)=O,29.1% (inactive)
10,COC(=O)c1c(NC(=O)c2ccccc2)sc(C(N)=O)c1C,26.7% (inactive)
11,Cc1cc(C)c2nc3nc(C)cc(C)c3c(N)c2c1,24.5% (inactive)
12,CCOC(=O)c1c(-c2ccccc2)oc2ccc(O)c(CN3CCOCC3)c12,-5.57% (inactive)
13,COc1cccc(CNCCO)c1OCc1ccccc1,-2.38% (inactive)
14,Cc1nc(Nc2ccc3c(c2)OCCO3)c2nnn(Cc3ccccc3Cl)c2n1,22.1% (inactive)
15,Cc1ccccc1-n1nnnc1Sc1nnnn1-c1ccccc1,7% (inactive)
16,CCN(C(=O)COC(=O)c1ccccc1Cc1ccccc1)c1c(N)n(Cc2ccccc2)c(=O)[nH]c1=O,6.67% (inactive)
17,CCCN1CCN(C2CCCCC2NS(=O)(=O)c2ccccc2)CC1 (stereo not given),-7.15% (inactive)
18,Cc1ccc(S(=O)(=O)NCC(=O)N(c2ccccc2)C(C(=O)NCc2ccccc2)c2ccco2)cc1 (stereo not given),-2.76% (inactive)
19,Clc1ccc(-c2c[n+](Cc3ccc(Cl)cc3Cl)c3n2CCCCC3)cc1,6.98% (inactive)
20,Cc1ccc(-c2c[n+](Cc3cccc(Cl)c3)c3n2CCC3)cc1,-6.57% (inactive)

# System: transactivating tegument protein VP16 (Human herpesvirus 1), Gal4-VP16 luciferase reporter
# Experiment: repression of VP16-driven luciferase reporter – cell-based, luminescence, high throughput, counter-screen for SRC3 inhibitor project (AID 588794; in the data active means inhibition above about 30%)
# Settings: mammalian cells, at 3.6 µM, hits give high values
row,Structure (SMILES),inhibition
1,CCN(CC(=O)Nc1ccc(OC)cc1)C(=O)CSCC(=O)Nc1cc(C)on1,5.42% (inactive)
2,CN[C@H]1CCc2cc(OC)c(OC)c(OC)c2-c2ccc(OC)c(=O)cc21,-10.4% (inactive)
3,Cn1nc(C(F)(F)F)c(-c2ccccc2)c1NC(=O)c1cccnc1,11.4% (inactive)
4,COc1ccc(CNS(=O)(=O)c2ccc3c(c2)N(C(C)=O)CC(C)S3)cc1 (stereo not given),11.6% (inactive)
5,COc1ccc(/C=C/C(=O)C23CC4CC(CC(C4)C2)C3)cc1CN1CCOCC1,6.66% (inactive)
6,CC/C(C)=N/Nc1cccc([N+](=O)[O-])c1,18% (inactive)
7,O=C(O)c1cc(NS(=O)(=O)c2ccc(N3CCOCC3)c([N+](=O)[O-])c2)cc(C(=O)O)c1,-5.01% (inactive)
8,CC(=O)/C=C/c1ccc2ccccc2n1,18.8% (inactive)
9,CCC(C)c1ccc(NC(=S)N2CCN(C(=O)C3CCCO3)CC2)cc1 (stereo not given),-1.88% (inactive)
10,Cc1cccc(/C=N/n2c(-c3ccncc3)n[nH]c2=S)c1,2.95% (inactive)
11,C=CCSc1nc2ccccc2n1C(=O)/C=C/c1cc(OC)c(OC)c(OC)c1,-10.3% (inactive)
12,COc1ccc(CCN2C(=O)C(Oc3ccccc3C)C2c2ccc3c(c2)OCO3)cc1 (stereo not given),8.58% (inactive)
13,CC(=O)c1c(C(C)=O)c(C)n(-c2ccc3ncccc3c2)c1C,6.55% (inactive)
14,COc1ccc(C2OC(=O)CC2C(=O)NCc2ccc(F)cc2)cc1OC (stereo not given),-5.19% (inactive)
15,COc1ccc(C(Cl)=C(C=O)c2ccc(OC)c(OC)c2)cc1OC,-10.7% (inactive)
16,C/C(=N\NC(=S)Nc1cc(S(=O)(=O)N2CCOCC2)ccc1Cl)c1ccccc1F,28.8% (inactive)
17,Cc1ccc(S(=O)(=O)N2CCOCC2)cc1C(=O)Nc1cc(S(=O)(=O)N2CCCCC2)ccc1O,-4.27% (inactive)
18,CCN1/C(=C/c2cc[n+](C)cc2)C=Cc2cc(C)ccc21,70.9% (active)
19,COc1cc(C(=O)NC2CCCc3c2cnn3-c2ccccc2F)cc(OC)c1OC (stereo not given),21% (inactive)
20,Cc1ccc(C(=O)NC2c3ccccc3-c3ccccc32)cc1,12.1% (inactive)

row,Structure (SMILES),inhibition
1,O=C(COc1ccc(Cl)cc1)Nc1ccc(C(=O)NCc2cccnc2)cc1,-24.6% (inactive)
2,COc1ccc([N+](=O)[O-])cc1NC(=O)Nc1cccc(Cl)c1,15.4% (inactive)
3,COc1ccc(-c2cc(C(=O)N(C)Cc3ccc(OC)c(OC)c3OC)c3ccccc3n2)cc1OC,6.51% (inactive)
4,O=C(Oc1ccc(F)cc1C(=O)/C=C/c1cccs1)c1cccc([N+](=O)[O-])c1,-23.3% (inactive)
5,CC(C)(C)CNC(=O)[C@]1(C)CCC[C@@]2(C)C3CC[C@@]4(C)C[C@]3(CCC21)CC4=O (stereo not given in full),17.9% (inactive)
6,COc1ccc(C(=O)NCC(=O)OCc2c(Cl)cccc2Cl)cc1OC,1.22% (inactive)
7,c1ccc(NNC2=NCCCCC2)cc1,-9.77% (inactive)
8,Cc1ccc(NC(=O)C2CCN(c3ncnc4c3nc3n4CCCCC3)CC2)cc1Cl,-3.54% (inactive)
9,Cc1c(Cl)cccc1NC(=O)Nc1ccccc1C(N)=O,27.1% (inactive)
10,COC(=O)c1c(NC(=O)c2ccccc2)sc(C(N)=O)c1C,55.4% (active)
11,Cc1cc(C)c2nc3nc(C)cc(C)c3c(N)c2c1,57.9% (active)
12,CCOC(=O)c1c(-c2ccccc2)oc2ccc(O)c(CN3CCOCC3)c12,4.57% (inactive)
13,COc1cccc(CNCCO)c1OCc1ccccc1,8.14% (inactive)
14,Cc1nc(Nc2ccc3c(c2)OCCO3)c2nnn(Cc3ccccc3Cl)c2n1,-3.54% (inactive)
15,Cc1ccccc1-n1nnnc1Sc1nnnn1-c1ccccc1,7.79% (inactive)
16,CCN(C(=O)COC(=O)c1ccccc1Cc1ccccc1)c1c(N)n(Cc2ccccc2)c(=O)[nH]c1=O,13.9% (inactive)
17,CCCN1CCN(C2CCCCC2NS(=O)(=O)c2ccccc2)CC1 (stereo not given),-2.22% (inactive)
18,Cc1ccc(S(=O)(=O)NCC(=O)N(c2ccccc2)C(C(=O)NCc2ccccc2)c2ccco2)cc1 (stereo not given),4.99% (inactive)
19,Clc1ccc(-c2c[n+](Cc3ccc(Cl)cc3Cl)c3n2CCCCC3)cc1,10.8% (inactive)
20,Cc1ccc(-c2c[n+](Cc3cccc(Cl)c3)c3n2CCC3)cc1,18.4% (inactive)
